PAFAH1B2 inh = PAFAH1B2 enzyme inhibitors, primary screen, biochemical, fluorescence polarization, human; Platelet-activating factor acetylhydrolase IB subunit alpha2 (Homo sapiens), P68402; actives 1.2% (n = 340,000); recombinant PAFAH1B2, FP-rhodamine activity probe; AID 492953, 2010; inhibition, % at 3.39 µM;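 active = inhibition above the mean of all tested compounds plus 3 SD, cut at about 24% in these data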
Target sequence (P68402 whole entry, looked up): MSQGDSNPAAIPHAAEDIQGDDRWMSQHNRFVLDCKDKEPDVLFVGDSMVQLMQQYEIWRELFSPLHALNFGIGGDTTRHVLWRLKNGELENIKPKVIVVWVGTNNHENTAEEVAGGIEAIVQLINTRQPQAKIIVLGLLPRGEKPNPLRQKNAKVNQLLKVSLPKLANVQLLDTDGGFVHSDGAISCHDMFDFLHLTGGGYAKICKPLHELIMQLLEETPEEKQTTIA
Rin1 Abl inh = inhibitors of Rin1-Abl protein binding, primary screen, biochemical, TR-FRET; inhibition, % at 7.35 µM; actives 0.4% (n = 360,000); AID 588664, 2011; in the data active = inhibition above about 5%, passing the limit was not always enough
PAFAH1B3 inh = PAFAH1B3 enzyme inhibitors, primary screen, biochemical, fluorescence polarization, human; Platelet-activating factor acetylhydrolase IB subunit alpha1 (Homo sapiens), Q15102; recombinant PAFAH1B3, FP-rhodamine probe; inhibition, % at 3.39 µM; actives 0.28% (n = 340,000); AID 492972, 2010;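 active = inhibition above the screen-wide average of all tested compounds plus 3 SD, cut at about 25% in these data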
Target sequence (Q15102 whole entry, looked up): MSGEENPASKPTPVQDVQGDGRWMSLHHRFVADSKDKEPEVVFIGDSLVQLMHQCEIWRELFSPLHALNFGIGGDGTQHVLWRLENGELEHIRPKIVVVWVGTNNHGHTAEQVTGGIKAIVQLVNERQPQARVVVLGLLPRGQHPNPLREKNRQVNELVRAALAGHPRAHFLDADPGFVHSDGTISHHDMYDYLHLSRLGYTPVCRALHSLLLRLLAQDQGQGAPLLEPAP
PAFAH2 FP inh = PAFAH2 enzyme inhibitors, primary screen, biochemical, fluorescence polarization, human | actives 0.99% (n = 340,000) | Platelet-activating factor acetylhydrolase 2, cytoplasmic (Homo sapiens), Q99487 | recombinant PAFAH2, FP-rhodamine activity probe | inhibition, % at 3.39 µM;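 active = inhibition above the mean over all tested compounds plus 3 SD, cut at about 30% in these data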;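 note: inhibitors block probe labeling of enzyme so polarization drops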
pPAFAH inh = pPAFAH enzyme inhibitors, primary screen, biochemical, fluorescence polarization, human; Platelet-activating factor acetylhydrolase (Homo sapiens), Q13093; recombinant pPAFAH, FP-rhodamine probe fluorescence polarization; inhibition, % at 3.39 µM; actives 1.5% (n = 330,000);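 active = inhibition above the mean inhibition across the screen plus 3 SD, cut at about 25% in these data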;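 note: inhibitors block binding of the rhodamine activity-based probe so polarization drops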
E coli Lon inh = inhibitors of E. coli Lon protease, primary screen, biochemical, fluorescence polarization | P0A9M0 | purified E. coli Lon protease | inhibition, % at 7.94 µM | actives 0.42% (n = 360,000) | AID 602123, 2011; in the data active = inhibition above about 13%, passing the limit was not always enough
PAFAH2 confirm = PAFAH2 enzyme inhibitors, confirmation, biochemical, fluorescence polarization, human; recombinant PAFAH2, FP-rhodamine activity probe; AID 493030, 2011; actives 65% (n = 2,300); shares compounds with PAFAH2 FP inh; inhibition, % at 3.39 µM;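 active = mean inhibition over three repeats above a set limit taken from the earlier primary screen, cut at about 30% in these data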;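 note: inhibitor blocks binding of rhodamine activity probe so polarization falls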
Each line names hits and unclear results; the compound was inactive in the other large screens (follow-up assays come after a bar, where shown). Rows were chosen to be rich in hits. Some 3.1% of all compounds tested hit in one or more screens of this group.

COC(=O)c1ccc(NC(=O)C2CCN(C(=O)Nc3ccccc3)CC2)cc1	none
Cc1ccsc1C(=O)OCC(=O)NC1CC1	PAFAH2 FP inh 33 | PAFAH2 confirm inactive
Cc1nnc(SC(C)C(=O)Nc2ccc3ccccc3c2)n1C (configuration not stated)	none
CCc1ccc(C(=O)OCC(=O)N2CCCCCC2)cc1	PAFAH2 FP inh 38 | PAFAH2 confirm inactive
Cc1ccc(C(=O)O/N=C/C2=C(Cl)c3ccccc3CC2)cc1	PAFAH2 FP inh 38 | PAFAH2 confirm 70
COc1cc(OC)cc(C(=O)OCC(=O)NC2CCCCCC2)c1	PAFAH2 FP inh 61 | PAFAH2 confirm 59
O=C(COc1ccc(Br)cc1)Nc1ccccc1C(=O)NC1CC1	none
COc1cccc(C2C3=C(CCCC3=O)NC3=C2C(=O)c2ccccc23)c1 (configuration not stated)	none (no result: PAFAH1B2 inh, Rin1 Abl inh, PAFAH1B3 inh, PAFAH2 FP inh, E coli Lon inh)
O=CNC1c2ccccc2CCc2ccccc21	none (no result: pPAFAH inh)
CC(C)(C)c1ccc(CC(=O)N2CCC2(C)C(=O)Nc2cnc3ccccc3c2)cc1 (configuration not stated)	none (no result: PAFAH1B2 inh, PAFAH1B3 inh, PAFAH2 FP inh, pPAFAH inh)
CCC(=O)Nc1ccc(C(=O)OCc2ccc(Cl)c(Cl)c2)cc1	PAFAH2 FP inh 36 | PAFAH2 confirm 47
CC1CC1C(=O)OCC(=O)Nc1cc(S(=O)(=O)N2CCCCC2)ccc1Cl (configuration not stated)	PAFAH2 FP inh 72.3 | PAFAH2 confirm 60.2
COc1ccc(CCNC(=O)COC(=O)/C=C/c2ccc(OC)c(OC)c2)cc1	PAFAH2 FP inh 39 | PAFAH2 confirm inactive
COc1ccc(C(=O)OCC(=O)NC2CCCCCC2)cc1OC	PAFAH2 FP inh 93 | PAFAH2 confirm 83
Cc1ccc(C(=O)OCC(=O)NC2CCCC2)cc1C	PAFAH2 FP inh 87 | PAFAH2 confirm 82
COc1ccc(/C=N/N(c2ccccc2)c2ccccc2)cc1O	none (no result: pPAFAH inh)
Cc1cc(C(=O)OCC(=O)Nc2ccccc2)c(C)o1	PAFAH2 FP inh 78 | PAFAH2 confirm 74
O=C(NCCc1cnc[nH]1)c1ccc(-c2ccccc2)cc1	none
C[C@@H]1CN([C@H](C)CO)S(=O)(=O)c2ccc(C#Cc3ccccc3)cc2O[C@H]1CN(C)C(=O)Nc1ccc2c(c1)OCO2	none (no result: PAFAH1B2 inh, PAFAH1B3 inh, PAFAH2 FP inh, pPAFAH inh)
CCC(CC)C(=O)c1c[nH]c(C(=O)OC)c1	none
CC(C)CCC(CCNCc1ccccn1)c1ccc2c(c1)OCO2 (configuration not stated)	none
CCCCN=CC1=C(O)CC(c2ccccc2)CC1=O (configuration not stated)	none
COc1ccccc1NS(=O)(=O)c1ccc(N/N=C/C=C/c2ccccc2[N+](=O)[O-])c([N+](=O)[O-])c1	none
CC(C)C[C@@H]1CN(CCCC[C@H]2CNC(=O)C(=O)N2CCC2CCCCC2)C(=O)C(=O)N1CC1CCCCC1	none (no result: PAFAH1B2 inh, Rin1 Abl inh, PAFAH1B3 inh, PAFAH2 FP inh, pPAFAH inh)
CSCC[C@H](NC(=O)[C@H](Cc1ccccc1)n1c(=O)[nH]c2ccccc2c1=O)C(=O)N[C@@H](Cc1ccccc1)C(=O)O	none
Cc1cc(=O)n2[nH]c(SCc3ccccc3Cl)nc2n1	PAFAH2 FP inh 40.4 | PAFAH2 confirm inactive
COc1ccc(C(=O)OCC(=O)NC2CC2)cc1[N+](=O)[O-]	PAFAH2 FP inh 31 | PAFAH2 confirm inactive
CC1CC1C(=O)OCC(=O)Nc1ccc(Cl)cn1 (configuration not stated)	PAFAH2 FP inh 47 | PAFAH2 confirm 39
CC1CCC(NC(=O)COC(=O)C2CC3CCCC(C2)C3=O)CC1 (configuration not stated)	PAFAH2 FP inh 62 | PAFAH2 confirm 48
C/C=C/C(=O)OCC(=O)Nc1cccc(Br)c1	PAFAH2 FP inh 82 | PAFAH2 confirm 73
O=C(COC(=O)C1CC2CCCC(C1)C2=O)NC1CCCCC1 (configuration not stated)	PAFAH2 FP inh 63 | PAFAH2 confirm 55
